# According to PMC7862700, “An all-to-all approach to the identification of sequence-specific readers for epigenetic DNA modifications on cytosine”:
# Tests used:
# Experiment in all cases: DAPPL (digital affinity profiling via proximity ligation, sequencing); 10 mM Tris-HCl pH 7.5, 50 mM NaCl, 1 mM DTT, 4% glycerol, room temperature, 30 min; GST-TFs on glutathione beads, 16-mer random dsDNA library, 0.1% formaldehyde crosslink after washing; high values mean tight binding
# Details in all cases: protein: recombinant; tags: N-terminal GST; dsDNA, one strand shown
# FEV = target: T1, FEV (Homo sapiens, UniProt Q99581 1-238)
# T1 sequence: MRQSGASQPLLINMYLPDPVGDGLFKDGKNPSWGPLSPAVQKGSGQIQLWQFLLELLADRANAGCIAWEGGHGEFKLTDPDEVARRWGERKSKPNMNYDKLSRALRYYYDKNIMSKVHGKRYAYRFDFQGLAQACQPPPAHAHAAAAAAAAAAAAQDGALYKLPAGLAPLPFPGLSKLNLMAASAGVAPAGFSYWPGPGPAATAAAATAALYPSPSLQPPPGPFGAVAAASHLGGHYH
# How it was run: (§1)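 Binding signal is each hexamer's read frequency for a factor divided by its frequency in the tag-only sample. The factors were GST-fused human transcription factors from yeast, captured on glutathione beads, DNA-barcoded and pooled with that sample. Pools were incubated with 200 nmole of a random double-stranded 16-mer DNA library in Tris/NaCl/DTT/glycerol buffer at room temperature for 30 min, then washed, crosslinked with 0.1% formaldehyde, proximity-ligated with BsaI/T4 ligase (1 h, 37 °C), PCR-amplified and sequenced on an Illumina NextSeq500.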
# ETV5 = ETV5 (Homo sapiens, UniProt P41161 1-510)
# Sequence of ETV5 (P41161 whole entry): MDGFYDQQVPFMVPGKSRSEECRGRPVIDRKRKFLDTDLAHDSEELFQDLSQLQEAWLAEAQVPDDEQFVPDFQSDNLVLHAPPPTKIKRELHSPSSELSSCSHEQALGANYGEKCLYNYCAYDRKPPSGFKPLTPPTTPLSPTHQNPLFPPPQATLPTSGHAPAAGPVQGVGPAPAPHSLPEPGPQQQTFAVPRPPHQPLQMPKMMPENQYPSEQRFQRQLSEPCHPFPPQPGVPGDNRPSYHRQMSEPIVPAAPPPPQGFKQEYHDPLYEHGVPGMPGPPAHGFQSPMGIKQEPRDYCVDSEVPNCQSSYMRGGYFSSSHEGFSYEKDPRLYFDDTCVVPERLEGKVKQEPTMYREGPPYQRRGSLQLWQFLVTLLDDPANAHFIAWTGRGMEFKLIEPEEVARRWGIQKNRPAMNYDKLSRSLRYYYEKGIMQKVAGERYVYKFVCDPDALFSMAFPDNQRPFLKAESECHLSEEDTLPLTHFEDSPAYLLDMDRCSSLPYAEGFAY
# How it was run: as §1
# SPIC = target: T2, SPIC (Homo sapiens, UniProt Q8N5J4 1-248)
# T2 sequence: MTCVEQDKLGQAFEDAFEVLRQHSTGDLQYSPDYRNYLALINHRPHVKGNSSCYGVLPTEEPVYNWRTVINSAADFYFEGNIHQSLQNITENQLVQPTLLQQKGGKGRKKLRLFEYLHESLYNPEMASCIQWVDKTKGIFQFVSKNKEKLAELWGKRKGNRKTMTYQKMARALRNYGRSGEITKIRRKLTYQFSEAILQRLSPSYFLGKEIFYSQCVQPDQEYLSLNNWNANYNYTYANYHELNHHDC
# How it was run: as §1
# ELF4 = ELF4 (Homo sapiens, UniProt Q99607 1-663)
# Sequence of ELF4 (Q99607 whole entry): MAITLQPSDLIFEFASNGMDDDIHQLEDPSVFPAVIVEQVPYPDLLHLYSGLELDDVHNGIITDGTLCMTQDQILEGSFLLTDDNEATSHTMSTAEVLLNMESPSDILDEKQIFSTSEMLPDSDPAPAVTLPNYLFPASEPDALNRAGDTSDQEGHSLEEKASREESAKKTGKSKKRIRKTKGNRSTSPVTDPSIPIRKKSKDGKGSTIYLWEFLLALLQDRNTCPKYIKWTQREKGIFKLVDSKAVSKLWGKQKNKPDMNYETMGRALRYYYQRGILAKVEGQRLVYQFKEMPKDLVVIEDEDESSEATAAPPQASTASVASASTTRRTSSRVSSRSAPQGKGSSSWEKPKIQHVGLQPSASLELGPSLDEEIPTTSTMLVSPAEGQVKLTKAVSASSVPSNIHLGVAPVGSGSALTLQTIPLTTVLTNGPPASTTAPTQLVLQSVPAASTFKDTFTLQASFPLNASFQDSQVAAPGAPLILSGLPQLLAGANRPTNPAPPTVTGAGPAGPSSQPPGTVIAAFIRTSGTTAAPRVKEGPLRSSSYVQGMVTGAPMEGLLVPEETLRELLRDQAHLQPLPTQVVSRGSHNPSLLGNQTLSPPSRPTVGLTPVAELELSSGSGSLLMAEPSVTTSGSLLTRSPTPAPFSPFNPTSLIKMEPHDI
# How it was run: as §1
# ELK4 = target: T3, ELK4 (Homo sapiens, UniProt P28324-2 1-405)
# T3 sequence: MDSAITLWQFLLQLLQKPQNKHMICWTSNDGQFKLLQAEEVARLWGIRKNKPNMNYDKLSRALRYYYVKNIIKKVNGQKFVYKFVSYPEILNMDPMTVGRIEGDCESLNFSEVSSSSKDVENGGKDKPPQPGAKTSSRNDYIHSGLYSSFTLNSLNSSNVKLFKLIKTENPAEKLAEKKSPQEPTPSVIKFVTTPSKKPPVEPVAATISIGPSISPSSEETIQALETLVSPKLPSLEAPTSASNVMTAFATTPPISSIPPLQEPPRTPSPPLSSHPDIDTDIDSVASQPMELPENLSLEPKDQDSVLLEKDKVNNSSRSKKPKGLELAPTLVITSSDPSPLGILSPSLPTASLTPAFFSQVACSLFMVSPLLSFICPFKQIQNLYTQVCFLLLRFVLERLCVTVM
# How it was run: as §1
# ETV2 = target: T4, ETV2 (Homo sapiens, UniProt O00321 1-342)
# T4 sequence: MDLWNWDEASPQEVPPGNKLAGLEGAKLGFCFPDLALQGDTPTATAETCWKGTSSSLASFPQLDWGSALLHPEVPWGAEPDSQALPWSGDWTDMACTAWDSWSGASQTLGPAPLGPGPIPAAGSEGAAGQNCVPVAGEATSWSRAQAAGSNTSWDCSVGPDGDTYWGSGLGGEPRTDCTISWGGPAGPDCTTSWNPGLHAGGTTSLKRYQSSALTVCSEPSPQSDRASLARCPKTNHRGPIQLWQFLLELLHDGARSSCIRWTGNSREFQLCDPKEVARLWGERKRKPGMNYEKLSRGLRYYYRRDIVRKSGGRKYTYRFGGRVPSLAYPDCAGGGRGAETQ
# How it was run: as §1
# ELF3 = target: T5, ELF3 (Homo sapiens, UniProt P78545 1-371)
# T5 sequence: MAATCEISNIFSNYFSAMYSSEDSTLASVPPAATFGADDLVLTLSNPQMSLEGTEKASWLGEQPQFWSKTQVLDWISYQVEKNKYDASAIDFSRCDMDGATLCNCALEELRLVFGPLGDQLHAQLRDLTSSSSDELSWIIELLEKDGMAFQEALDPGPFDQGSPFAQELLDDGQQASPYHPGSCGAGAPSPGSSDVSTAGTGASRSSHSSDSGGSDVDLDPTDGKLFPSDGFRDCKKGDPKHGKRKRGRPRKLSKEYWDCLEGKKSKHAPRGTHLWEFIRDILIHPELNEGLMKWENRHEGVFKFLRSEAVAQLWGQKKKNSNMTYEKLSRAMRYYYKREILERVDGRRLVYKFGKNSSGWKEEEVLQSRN
# How it was run: as §1
# CRX = CRX (Homo sapiens, UniProt O43186 1-299)
# Sequence of CRX (O43186 whole entry): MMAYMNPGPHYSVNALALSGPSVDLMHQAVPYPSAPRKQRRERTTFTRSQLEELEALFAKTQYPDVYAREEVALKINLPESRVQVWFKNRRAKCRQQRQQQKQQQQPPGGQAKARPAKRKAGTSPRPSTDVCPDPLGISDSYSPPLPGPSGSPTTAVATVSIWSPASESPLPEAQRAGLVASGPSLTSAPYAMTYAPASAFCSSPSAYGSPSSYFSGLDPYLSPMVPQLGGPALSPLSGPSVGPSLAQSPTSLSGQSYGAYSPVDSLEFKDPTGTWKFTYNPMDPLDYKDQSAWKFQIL
# How it was run: as §1
# ETV1 = ETV1 (Homo sapiens, UniProt P50549 1-477)
# Sequence of ETV1 (P50549 whole entry): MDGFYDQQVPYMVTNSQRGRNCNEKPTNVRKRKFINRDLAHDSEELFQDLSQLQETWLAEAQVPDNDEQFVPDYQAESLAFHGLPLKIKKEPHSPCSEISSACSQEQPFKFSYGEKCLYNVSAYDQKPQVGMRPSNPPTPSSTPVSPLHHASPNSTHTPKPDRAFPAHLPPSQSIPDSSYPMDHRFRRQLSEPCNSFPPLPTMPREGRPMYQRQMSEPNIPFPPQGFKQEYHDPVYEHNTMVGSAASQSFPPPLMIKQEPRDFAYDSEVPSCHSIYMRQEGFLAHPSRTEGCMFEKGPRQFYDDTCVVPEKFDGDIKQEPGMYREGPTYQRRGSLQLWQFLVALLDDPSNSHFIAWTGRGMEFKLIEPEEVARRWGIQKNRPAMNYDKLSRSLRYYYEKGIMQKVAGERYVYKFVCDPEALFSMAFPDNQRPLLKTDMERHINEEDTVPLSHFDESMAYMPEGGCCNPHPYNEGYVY
# How it was run: as §1
# ERF = target: T6, ERF (Homo sapiens, UniProt P50548 1-548)
# T6 sequence: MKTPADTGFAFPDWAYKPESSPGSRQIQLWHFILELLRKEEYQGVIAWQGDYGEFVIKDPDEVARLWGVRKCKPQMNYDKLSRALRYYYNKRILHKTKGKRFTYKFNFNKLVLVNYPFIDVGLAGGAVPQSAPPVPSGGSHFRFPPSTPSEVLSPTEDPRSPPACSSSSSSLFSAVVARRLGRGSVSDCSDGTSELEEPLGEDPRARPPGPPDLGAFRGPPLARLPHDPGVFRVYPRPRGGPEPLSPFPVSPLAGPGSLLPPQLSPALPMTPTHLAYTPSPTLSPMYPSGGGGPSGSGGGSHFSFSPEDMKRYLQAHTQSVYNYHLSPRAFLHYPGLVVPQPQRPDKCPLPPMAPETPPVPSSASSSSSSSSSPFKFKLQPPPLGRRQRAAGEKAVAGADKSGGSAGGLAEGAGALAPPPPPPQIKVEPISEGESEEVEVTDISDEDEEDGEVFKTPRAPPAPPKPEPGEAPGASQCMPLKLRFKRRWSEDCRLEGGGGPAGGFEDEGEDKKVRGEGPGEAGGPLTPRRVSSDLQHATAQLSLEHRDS
# How it was run: as §1
# ETV3L = target: T7, ETV3L (Homo sapiens, UniProt Q6ZN32 1-361)
# T7 sequence: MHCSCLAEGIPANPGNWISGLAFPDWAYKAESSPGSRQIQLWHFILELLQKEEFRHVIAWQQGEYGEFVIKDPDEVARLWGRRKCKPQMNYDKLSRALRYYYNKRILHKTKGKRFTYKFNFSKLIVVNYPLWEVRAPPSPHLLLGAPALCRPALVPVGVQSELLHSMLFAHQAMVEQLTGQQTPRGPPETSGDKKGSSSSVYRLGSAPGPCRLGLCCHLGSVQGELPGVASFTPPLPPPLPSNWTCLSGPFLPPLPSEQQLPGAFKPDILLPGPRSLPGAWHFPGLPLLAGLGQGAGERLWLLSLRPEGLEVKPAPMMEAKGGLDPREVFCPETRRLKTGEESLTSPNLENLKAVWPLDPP
# How it was run: as §1
# ETS2 = target: T8, ETS2 (Homo sapiens, UniProt P15036 1-469)
# T8 sequence: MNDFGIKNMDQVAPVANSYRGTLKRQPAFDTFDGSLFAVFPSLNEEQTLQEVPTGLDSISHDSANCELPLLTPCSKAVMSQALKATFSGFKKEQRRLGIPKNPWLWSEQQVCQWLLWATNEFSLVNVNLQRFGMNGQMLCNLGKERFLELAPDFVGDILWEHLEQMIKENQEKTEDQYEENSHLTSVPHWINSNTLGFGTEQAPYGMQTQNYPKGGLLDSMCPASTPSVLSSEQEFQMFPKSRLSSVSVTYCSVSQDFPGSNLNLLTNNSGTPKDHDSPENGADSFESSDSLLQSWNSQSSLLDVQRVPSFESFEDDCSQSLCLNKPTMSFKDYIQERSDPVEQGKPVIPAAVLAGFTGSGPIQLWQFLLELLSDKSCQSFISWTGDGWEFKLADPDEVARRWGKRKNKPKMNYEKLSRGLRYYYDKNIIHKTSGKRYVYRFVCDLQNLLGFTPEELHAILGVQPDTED
# How it was run: as §1
# SPDEF = target: T9, SPDEF (Homo sapiens, UniProt O95238 1-335)
# T9 sequence: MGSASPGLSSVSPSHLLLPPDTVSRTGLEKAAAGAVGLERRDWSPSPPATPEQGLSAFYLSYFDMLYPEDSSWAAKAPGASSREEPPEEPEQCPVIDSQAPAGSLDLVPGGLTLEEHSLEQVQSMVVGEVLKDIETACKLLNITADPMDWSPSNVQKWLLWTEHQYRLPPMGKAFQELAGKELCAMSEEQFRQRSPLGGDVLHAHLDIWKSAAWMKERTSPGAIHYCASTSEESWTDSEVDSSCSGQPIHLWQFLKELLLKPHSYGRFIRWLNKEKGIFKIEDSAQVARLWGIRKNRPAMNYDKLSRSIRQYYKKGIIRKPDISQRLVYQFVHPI
# How it was run: as §1
# ETV7 = target: T10, ETV7 (Homo sapiens, UniProt Q9Y603 1-341)
# T10 sequence: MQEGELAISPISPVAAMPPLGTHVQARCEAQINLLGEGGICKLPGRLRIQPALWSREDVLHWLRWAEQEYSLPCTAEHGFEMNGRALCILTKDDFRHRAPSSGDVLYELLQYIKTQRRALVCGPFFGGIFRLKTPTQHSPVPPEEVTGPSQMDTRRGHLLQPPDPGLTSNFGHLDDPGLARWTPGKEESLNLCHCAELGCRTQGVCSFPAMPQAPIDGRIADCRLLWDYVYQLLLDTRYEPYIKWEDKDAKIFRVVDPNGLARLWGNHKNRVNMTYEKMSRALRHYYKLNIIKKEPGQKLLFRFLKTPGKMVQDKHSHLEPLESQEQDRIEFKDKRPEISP
# How it was run: as §1
# ELF5 = target: T11, ELF5 (Homo sapiens, UniProt Q9UKW6-2 1-255)
# T11 sequence: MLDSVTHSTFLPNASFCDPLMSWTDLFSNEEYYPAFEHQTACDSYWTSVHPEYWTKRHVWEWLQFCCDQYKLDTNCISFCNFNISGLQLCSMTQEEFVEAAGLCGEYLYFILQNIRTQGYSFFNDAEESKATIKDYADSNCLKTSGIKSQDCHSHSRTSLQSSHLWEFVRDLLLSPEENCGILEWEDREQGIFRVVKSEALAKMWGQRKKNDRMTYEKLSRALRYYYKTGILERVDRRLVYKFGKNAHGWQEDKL
# How it was run: as §1
# ETV3 = target: T12, ETV3 (Homo sapiens, UniProt P41162-2 1-143)
# T12 sequence: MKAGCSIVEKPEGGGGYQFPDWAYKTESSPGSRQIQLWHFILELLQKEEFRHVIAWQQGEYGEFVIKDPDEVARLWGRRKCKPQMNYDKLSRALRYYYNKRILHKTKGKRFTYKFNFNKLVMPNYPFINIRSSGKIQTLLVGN
# How it was run: as §1
# ETV6 = ETV6 (Homo sapiens, UniProt P41212 1-452)
# Sequence of ETV6 (P41212 whole entry): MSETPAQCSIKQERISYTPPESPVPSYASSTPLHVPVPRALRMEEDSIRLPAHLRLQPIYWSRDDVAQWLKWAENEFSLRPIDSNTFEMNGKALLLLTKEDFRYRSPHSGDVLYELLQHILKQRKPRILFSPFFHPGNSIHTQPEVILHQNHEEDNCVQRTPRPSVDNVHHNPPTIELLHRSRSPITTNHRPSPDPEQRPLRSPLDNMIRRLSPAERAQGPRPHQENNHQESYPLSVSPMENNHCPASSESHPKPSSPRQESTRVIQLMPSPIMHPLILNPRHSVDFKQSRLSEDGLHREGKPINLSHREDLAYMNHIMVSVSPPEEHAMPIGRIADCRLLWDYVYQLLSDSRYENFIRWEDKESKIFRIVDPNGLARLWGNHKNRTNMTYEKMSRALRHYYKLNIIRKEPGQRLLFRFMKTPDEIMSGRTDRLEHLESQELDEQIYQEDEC
# How it was run: as §1
sequence,measurement,setting,value
TCACCC,binding signal,FEV,"1.15 fold enrichment (6-mer frequency, TF over GST control)"
same,binding signal,ETV5,"1.18 fold enrichment (6-mer frequency, TF over GST control)"
same,binding signal,SPIC,"1.13 fold enrichment (6-mer frequency, TF over GST control)"
same,binding signal,ELF4,"1.21 fold enrichment (6-mer frequency, TF over GST control)"
same,binding signal,ELK4,"1.16 fold enrichment (6-mer frequency, TF over GST control)"
same,binding signal,ETV2,"1.01 fold enrichment (6-mer frequency, TF over GST control)"
same,binding signal,ELF3,"1.16 fold enrichment (6-mer frequency, TF over GST control)"
same,binding signal,CRX,"1.02 fold enrichment (6-mer frequency, TF over GST control)"
same,binding signal,ETV1,"1.18 fold enrichment (6-mer frequency, TF over GST control)"
same,binding signal,ERF,"1.2 fold enrichment (6-mer frequency, TF over GST control)"
same,binding signal,ETV3L,"1.16 fold enrichment (6-mer frequency, TF over GST control)"
same,binding signal,ETS2,"1.13 fold enrichment (6-mer frequency, TF over GST control)"
same,binding signal,SPDEF,"1.23 fold enrichment (6-mer frequency, TF over GST control)"
same,binding signal,ETV7,"1.04 fold enrichment (6-mer frequency, TF over GST control)"
same,binding signal,ELF5,"1.07 fold enrichment (6-mer frequency, TF over GST control)"
same,binding signal,ETV3,"1.14 fold enrichment (6-mer frequency, TF over GST control)"
same,binding signal,ETV6,"1.05 fold enrichment (6-mer frequency, TF over GST control)"
